Measured values published in ChEMBL document CHEMBL1961873, “Compounds: GSK PKIS; Assays: Nanosyn kinase panel” (2012).

Experiments:
[1] = molecular target: T1, Tyrosine-protein kinase receptor TYRO3 (Homo sapiens) (UniProt Q06418); settings: at 1 µM
T1 sequence (whole entry): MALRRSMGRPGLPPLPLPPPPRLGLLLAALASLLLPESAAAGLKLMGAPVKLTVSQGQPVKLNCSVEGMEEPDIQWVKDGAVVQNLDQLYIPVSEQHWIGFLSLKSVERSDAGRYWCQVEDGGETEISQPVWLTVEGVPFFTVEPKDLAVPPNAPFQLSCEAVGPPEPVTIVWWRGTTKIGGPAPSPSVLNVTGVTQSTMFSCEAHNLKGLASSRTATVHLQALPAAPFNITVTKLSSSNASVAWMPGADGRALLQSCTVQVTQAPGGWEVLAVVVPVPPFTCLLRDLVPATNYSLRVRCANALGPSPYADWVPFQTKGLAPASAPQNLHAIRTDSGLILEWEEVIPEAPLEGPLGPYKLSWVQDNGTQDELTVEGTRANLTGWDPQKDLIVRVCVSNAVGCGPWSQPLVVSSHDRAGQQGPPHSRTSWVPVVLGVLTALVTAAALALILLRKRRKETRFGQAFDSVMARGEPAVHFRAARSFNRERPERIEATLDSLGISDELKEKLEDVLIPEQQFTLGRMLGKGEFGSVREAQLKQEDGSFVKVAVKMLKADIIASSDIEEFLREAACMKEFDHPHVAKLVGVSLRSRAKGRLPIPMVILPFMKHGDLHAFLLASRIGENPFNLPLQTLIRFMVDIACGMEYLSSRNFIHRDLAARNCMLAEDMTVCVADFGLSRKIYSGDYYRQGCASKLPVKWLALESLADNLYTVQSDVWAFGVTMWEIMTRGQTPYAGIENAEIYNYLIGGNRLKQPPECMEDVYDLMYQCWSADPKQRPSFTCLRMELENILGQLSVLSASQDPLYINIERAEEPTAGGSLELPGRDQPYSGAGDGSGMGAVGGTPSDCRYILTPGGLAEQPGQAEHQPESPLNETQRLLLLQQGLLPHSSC

[2] = molecular target: Tyrosine-protein kinase Yes (Homo sapiens) (UniProt P07947); settings: at 0.1 µM
[3] = molecular target: Tyrosine-protein kinase Yes (Homo sapiens) (UniProt P07947); settings: at 1 µM
[4] = molecular target: T2, Tyrosine-protein kinase ZAP-70 (Homo sapiens) (UniProt P43403); settings: at 0.1 µM
T2 sequence (whole entry): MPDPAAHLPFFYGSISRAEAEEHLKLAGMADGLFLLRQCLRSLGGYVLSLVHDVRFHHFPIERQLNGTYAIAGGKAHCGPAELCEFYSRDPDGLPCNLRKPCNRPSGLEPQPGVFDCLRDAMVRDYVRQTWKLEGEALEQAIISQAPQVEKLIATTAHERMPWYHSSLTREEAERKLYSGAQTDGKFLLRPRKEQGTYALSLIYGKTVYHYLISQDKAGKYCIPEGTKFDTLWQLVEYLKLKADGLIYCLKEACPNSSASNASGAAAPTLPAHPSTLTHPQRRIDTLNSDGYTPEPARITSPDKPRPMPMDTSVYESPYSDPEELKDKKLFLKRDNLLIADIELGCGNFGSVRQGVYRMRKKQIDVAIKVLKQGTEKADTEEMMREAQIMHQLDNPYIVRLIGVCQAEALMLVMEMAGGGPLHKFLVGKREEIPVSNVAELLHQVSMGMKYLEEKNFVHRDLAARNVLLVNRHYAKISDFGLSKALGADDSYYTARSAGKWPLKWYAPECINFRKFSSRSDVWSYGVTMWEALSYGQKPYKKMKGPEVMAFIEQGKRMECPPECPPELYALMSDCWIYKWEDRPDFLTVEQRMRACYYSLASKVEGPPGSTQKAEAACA

[5] = molecular target: T2, Tyrosine-protein kinase ZAP-70 (Homo sapiens); settings: at 1 µM
[6] = molecular target: Serine/threonine-protein kinase B-raf (Homo sapiens) (UniProt P15056); settings: at 0.1 µM
[7] = molecular target: Serine/threonine-protein kinase B-raf (Homo sapiens) (UniProt P15056); settings: at 1 µM
[8] = system: Serine/threonine-protein kinase B-raf (Homo sapiens), P15056 [V600E]; settings: at 0.1 µM
[9] = system: Serine/threonine-protein kinase B-raf (Homo sapiens), P15056 [V600E]; settings: at 1 µM
[10] = molecular target: RAF proto-oncogene serine/threonine-protein kinase (Homo sapiens) (UniProt P04049); settings: at 0.1 µM
[11] = molecular target: RAF proto-oncogene serine/threonine-protein kinase (Homo sapiens) (UniProt P04049); settings: at 1 µM
[12] = molecular target: T3, Interleukin-1 receptor-associated kinase 4 (Homo sapiens) (UniProt Q9NWZ3); settings: at 0.1 µM
T3 sequence (whole entry): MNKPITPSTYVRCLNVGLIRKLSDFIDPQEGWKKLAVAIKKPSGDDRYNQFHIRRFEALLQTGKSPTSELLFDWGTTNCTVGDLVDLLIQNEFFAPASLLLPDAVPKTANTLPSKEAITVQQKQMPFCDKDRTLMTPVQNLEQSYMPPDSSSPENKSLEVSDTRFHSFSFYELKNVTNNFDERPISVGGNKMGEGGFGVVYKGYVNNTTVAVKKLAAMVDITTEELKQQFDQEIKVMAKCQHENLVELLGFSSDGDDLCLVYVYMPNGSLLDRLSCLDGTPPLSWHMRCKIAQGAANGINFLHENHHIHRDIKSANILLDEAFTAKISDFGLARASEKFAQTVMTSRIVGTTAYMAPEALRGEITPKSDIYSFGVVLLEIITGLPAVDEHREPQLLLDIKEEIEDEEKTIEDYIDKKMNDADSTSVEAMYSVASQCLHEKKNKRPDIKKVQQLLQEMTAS

[13] = molecular target: T3, Interleukin-1 receptor-associated kinase 4 (Homo sapiens); settings: at 1 µM
[14] = molecular target: Leucine-rich repeat serine/threonine-protein kinase 2 (Homo sapiens) (UniProt Q5S007); settings: at 0.1 µM
[15] = molecular target: Leucine-rich repeat serine/threonine-protein kinase 2 (Homo sapiens) (UniProt Q5S007); settings: at 1 µM
[16] = system: Leucine-rich repeat serine/threonine-protein kinase 2 (Homo sapiens), Q5S007 [G2019S]; settings: at 0.1 µM
[17] = system: Leucine-rich repeat serine/threonine-protein kinase 2 (Homo sapiens), Q5S007 [G2019S]; settings: at 1 µM

Leucine-rich repeat serine/threonine-protein kinase 2 (Homo sapiens), Q5S007 [G2019S], sequence (Q5S007 whole entry G2019S): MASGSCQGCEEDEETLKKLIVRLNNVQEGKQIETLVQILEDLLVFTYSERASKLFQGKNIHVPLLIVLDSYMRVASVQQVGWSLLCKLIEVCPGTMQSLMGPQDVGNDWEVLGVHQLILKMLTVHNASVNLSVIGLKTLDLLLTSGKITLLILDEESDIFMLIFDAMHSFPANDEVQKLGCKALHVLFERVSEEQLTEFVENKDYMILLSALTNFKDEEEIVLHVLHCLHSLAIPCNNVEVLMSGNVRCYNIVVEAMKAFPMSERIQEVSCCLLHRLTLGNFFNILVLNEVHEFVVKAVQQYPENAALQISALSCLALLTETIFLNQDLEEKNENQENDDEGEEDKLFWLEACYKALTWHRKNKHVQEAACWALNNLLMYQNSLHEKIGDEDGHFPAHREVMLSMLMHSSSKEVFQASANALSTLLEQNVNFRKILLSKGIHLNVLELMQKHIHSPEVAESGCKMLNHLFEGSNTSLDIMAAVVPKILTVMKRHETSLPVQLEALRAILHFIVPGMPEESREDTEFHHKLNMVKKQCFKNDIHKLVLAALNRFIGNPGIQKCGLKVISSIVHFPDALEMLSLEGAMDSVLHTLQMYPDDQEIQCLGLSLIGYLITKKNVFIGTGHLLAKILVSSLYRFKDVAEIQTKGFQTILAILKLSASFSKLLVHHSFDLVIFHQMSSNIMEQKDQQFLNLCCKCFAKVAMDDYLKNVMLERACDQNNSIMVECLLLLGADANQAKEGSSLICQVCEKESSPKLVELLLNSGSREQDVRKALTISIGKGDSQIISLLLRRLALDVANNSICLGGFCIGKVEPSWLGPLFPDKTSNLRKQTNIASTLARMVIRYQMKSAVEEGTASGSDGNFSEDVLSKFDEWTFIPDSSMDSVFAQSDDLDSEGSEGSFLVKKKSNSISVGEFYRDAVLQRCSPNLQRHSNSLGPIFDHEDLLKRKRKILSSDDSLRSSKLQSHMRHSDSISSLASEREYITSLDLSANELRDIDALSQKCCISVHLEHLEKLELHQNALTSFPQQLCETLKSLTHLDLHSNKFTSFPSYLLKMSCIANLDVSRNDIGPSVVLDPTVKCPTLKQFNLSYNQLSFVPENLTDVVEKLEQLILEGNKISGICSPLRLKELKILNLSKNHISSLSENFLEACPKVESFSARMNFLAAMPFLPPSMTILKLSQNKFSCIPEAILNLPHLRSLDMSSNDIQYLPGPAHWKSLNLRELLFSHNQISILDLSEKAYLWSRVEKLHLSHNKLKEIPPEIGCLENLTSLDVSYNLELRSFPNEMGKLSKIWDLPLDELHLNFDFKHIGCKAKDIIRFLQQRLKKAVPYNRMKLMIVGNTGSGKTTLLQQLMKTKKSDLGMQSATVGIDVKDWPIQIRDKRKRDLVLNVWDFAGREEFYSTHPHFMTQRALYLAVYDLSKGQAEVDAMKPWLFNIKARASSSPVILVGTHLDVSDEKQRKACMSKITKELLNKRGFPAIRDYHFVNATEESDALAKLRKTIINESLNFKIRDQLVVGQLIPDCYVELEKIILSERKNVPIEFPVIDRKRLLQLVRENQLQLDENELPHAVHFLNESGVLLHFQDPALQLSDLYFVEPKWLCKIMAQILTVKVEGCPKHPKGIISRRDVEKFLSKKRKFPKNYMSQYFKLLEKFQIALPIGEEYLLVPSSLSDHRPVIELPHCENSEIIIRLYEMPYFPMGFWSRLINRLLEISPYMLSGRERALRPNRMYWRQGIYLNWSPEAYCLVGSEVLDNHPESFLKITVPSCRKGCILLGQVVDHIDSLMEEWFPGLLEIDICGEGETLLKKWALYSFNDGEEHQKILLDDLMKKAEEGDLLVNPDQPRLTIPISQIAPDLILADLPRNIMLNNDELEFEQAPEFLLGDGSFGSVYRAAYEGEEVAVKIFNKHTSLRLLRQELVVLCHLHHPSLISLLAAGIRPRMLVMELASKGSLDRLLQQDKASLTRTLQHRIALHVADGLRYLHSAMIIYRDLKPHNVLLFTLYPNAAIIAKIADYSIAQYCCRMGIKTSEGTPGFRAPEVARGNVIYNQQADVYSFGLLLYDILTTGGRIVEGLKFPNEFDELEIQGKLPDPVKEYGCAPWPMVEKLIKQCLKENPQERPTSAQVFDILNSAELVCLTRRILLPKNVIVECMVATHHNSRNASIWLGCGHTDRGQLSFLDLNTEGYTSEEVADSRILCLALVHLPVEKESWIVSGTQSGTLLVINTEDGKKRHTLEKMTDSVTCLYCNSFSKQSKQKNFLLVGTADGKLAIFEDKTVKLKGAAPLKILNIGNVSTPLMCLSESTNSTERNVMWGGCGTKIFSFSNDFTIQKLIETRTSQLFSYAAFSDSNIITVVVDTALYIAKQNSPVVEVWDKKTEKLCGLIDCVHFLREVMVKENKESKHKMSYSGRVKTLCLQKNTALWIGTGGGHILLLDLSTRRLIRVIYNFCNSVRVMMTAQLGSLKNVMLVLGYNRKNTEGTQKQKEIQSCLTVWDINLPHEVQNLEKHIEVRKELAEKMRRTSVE
Tyrosine-protein kinase Yes (Homo sapiens), sequence (P07947 2-543 limits assumed): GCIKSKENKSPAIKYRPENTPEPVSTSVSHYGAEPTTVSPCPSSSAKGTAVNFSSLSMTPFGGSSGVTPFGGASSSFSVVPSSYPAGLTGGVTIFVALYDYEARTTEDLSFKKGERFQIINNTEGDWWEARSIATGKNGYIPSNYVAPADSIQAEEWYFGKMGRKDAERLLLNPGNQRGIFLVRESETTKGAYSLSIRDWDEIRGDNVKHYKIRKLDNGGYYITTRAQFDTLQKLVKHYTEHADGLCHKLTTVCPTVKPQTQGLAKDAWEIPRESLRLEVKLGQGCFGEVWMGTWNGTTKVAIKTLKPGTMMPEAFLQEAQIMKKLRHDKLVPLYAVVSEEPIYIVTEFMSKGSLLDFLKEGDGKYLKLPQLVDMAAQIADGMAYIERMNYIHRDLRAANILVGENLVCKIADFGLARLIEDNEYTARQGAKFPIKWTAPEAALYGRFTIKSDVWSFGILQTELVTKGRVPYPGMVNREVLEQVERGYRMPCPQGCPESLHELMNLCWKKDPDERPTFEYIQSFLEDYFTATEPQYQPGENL
Leucine-rich repeat serine/threonine-protein kinase 2 (Homo sapiens), sequence (Q5S007 whole entry): as the sequence (Q5S007 whole entry G2019S) above, with S2019G counted along it
Serine/threonine-protein kinase B-raf (Homo sapiens), sequence (P15056 whole entry): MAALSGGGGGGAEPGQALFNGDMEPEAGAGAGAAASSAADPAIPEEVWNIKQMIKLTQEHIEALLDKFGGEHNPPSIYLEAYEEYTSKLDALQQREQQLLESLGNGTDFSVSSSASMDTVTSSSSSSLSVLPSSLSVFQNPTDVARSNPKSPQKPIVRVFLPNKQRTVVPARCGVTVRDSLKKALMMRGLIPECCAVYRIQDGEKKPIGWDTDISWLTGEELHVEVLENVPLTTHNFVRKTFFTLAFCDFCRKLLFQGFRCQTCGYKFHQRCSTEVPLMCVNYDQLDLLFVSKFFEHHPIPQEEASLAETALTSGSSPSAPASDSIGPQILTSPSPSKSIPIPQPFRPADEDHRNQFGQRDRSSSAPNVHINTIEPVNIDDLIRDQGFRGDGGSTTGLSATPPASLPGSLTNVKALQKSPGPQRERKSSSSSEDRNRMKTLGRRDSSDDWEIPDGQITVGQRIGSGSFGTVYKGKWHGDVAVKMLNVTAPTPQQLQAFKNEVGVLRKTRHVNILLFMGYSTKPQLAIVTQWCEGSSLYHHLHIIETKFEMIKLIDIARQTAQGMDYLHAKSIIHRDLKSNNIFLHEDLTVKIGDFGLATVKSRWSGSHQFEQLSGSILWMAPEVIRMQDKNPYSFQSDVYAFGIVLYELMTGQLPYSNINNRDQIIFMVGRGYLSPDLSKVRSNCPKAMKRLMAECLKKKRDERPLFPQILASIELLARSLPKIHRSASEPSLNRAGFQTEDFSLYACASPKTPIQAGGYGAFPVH
RAF proto-oncogene serine/threonine-protein kinase (Homo sapiens), sequence (P04049 whole entry): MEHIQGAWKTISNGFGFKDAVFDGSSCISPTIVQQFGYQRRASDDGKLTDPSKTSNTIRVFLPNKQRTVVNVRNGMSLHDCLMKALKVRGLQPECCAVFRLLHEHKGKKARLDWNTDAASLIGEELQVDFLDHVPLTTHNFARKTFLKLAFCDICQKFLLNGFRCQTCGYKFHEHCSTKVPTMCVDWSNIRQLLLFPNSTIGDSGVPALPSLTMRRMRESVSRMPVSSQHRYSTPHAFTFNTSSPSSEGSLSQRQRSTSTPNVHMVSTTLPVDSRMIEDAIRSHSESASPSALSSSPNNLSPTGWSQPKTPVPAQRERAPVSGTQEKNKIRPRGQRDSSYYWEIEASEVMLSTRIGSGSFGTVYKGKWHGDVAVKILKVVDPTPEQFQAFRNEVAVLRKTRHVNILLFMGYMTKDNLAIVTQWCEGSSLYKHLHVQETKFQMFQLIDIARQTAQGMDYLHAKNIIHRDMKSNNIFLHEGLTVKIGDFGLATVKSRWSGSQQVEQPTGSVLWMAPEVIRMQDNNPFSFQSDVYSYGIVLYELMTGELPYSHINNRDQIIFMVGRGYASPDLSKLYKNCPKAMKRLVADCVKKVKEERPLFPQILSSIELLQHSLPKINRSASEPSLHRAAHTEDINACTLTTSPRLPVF
Serine/threonine-protein kinase B-raf (Homo sapiens), P15056 [V600E], sequence (P15056 whole entry V600E): as the sequence (P15056 whole entry) above, with V600E counted along it

C[C@@H](Oc1cc(-n2cnc3ccc(OC4CCN(C)CC4)cc32)sc1C(N)=O)c1ccccc1Cl
inhibition [1]: 4.84% | inhibition [2]: -0.81% | inhibition [3]: 3.04% | inhibition [4]: -2.84% | inhibition [5]: -1.32% | inhibition [6]: 5.72% | inhibition [7]: 7.68% | inhibition [8]: 4.5% | inhibition [9]: 3.24% | inhibition [10]: 2.09% | inhibition [11]: 0.92% | inhibition [12]: 1.54% | inhibition [13]: 3.69% | inhibition [14]: -3.8% | inhibition [15]: 6.57% | inhibition [16]: -1.8% | inhibition [17]: 13.5%

COc1ccc2cc(-c3c(-c4ccncc4)nc(-c4ccc([S+](C)[O-])cc4C)n3C)ccc2c1 (configuration not stated)
inhibition [1]: 2.2% | inhibition [2]: 3.84% | inhibition [3]: 21.3% | inhibition [4]: -0.83% | inhibition [5]: -0.09% | inhibition [6]: 0.29% | inhibition [7]: -0.78% | inhibition [8]: -0.1% | inhibition [9]: -0.41% | inhibition [10]: -0.64% | inhibition [11]: 2.82% | inhibition [12]: -4.88% | inhibition [13]: -0.25% | inhibition [14]: -0.88% | inhibition [15]: 0.64% | inhibition [16]: 0.88% | inhibition [17]: 4.04%

COc1ccc2ncn(-c3cc(O[C@H](C)c4ccccc4Cl)c(C(N)=O)s3)c2c1
inhibition [1]: 3.45% | inhibition [2]: 1.1% | inhibition [3]: 0.5% | inhibition [4]: -4.58% | inhibition [5]: 0.58% | inhibition [6]: 5.68% | inhibition [7]: 4.96% | inhibition [8]: 3.17% | inhibition [9]: 3.29% | inhibition [10]: 0.5% | inhibition [11]: 0.5% | inhibition [12]: 1.46% | inhibition [13]: 1.82% | inhibition [14]: -2.19% | inhibition [15]: 9.87% | inhibition [16]: 2.01% | inhibition [17]: 20.2%

Cc1nnc(-c2ccc(C)c(-c3ccc(C(=O)NCc4ccc(Cl)cc4)cc3)c2)o1
inhibition [1]: 3.57% | inhibition [2]: 2.58% | inhibition [3]: 5.29% | inhibition [5]: -3.27% | inhibition [6]: 5.55% | inhibition [7]: 4.07% | inhibition [8]: 6.27% | inhibition [9]: 3.85% | inhibition [10]: 8.41% | inhibition [11]: -0.47% | inhibition [12]: 4.09% | inhibition [13]: 2.12% | inhibition [14]: -4.32% | inhibition [15]: -3.04% | inhibition [16]: -2.08% | inhibition [17]: -4%

NS(=O)(=O)c1ccc(Nc2cc(-c3ccc(O)c(F)c3)n[nH]2)cc1
inhibition [1]: 52.3% | inhibition [2]: -3.77% | inhibition [3]: 11.7% | inhibition [6]: -4.38% | inhibition [7]: -2.42% | inhibition [8]: -4.83% | inhibition [9]: -3.52% | inhibition [10]: -4.11% | inhibition [11]: 0.94% | inhibition [12]: 3.6% | inhibition [13]: -1.08% | inhibition [14]: 1.51% | inhibition [15]: 13.2% | inhibition [16]: 4.54% | inhibition [17]: 29.7%

CCS(=O)(=O)c1ccc(OC)c(Nc2ncc(-c3ccccc3Cl)o2)c1
inhibition [1]: 42.6% | inhibition [2]: 8.95% | inhibition [3]: 39.3% | inhibition [4]: 2.78% | inhibition [5]: -0.17% | inhibition [6]: 0.55% | inhibition [7]: 0.2% | inhibition [8]: 0.25% | inhibition [9]: 0.86% | inhibition [10]: 0.78% | inhibition [11]: -2.68% | inhibition [12]: -1.05% | inhibition [13]: 3.5% | inhibition [14]: 2.06% | inhibition [15]: 10.3% | inhibition [16]: 1.06% | inhibition [17]: 13.4%

CN(C)CCOc1ccc(-c2cc(-c3ccc4c(c3)CCC4=NO)c(-c3ccncc3)o2)cc1
inhibition [1]: 2.92% | inhibition [2]: 2.18% | inhibition [3]: 9.45% | inhibition [4]: -2.95% | inhibition [5]: 0.13% | inhibition [6]: 48.5% | inhibition [7]: 85% | inhibition [8]: 56.3% | inhibition [9]: 86.2% | inhibition [10]: -4.4% | inhibition [11]: 39.8% | inhibition [12]: -0.42% | inhibition [13]: 0.12% | inhibition [14]: 1.03% | inhibition [15]: 3.55% | inhibition [16]: 1.85% | inhibition [17]: 2.48%

NS(=O)(=O)c1ccc(N/N=C2\C(=O)Nc3ccc(-c4cnco4)cc32)cc1
inhibition [1]: 12.4% | inhibition [2]: 2.12% | inhibition [3]: 12.1% | inhibition [5]: 2.47% | inhibition [6]: 3.07% | inhibition [7]: 5.71% | inhibition [8]: 1.57% | inhibition [9]: 4.4% | inhibition [10]: 0.67% | inhibition [11]: -0.01% | inhibition [12]: 0.31% | inhibition [13]: 1.08% | inhibition [14]: 9.37% | inhibition [15]: 52.5% | inhibition [16]: 32.2% | inhibition [17]: 55.8%
